Source: the supplement of paper PMC8975748
Where a name gives a salt, the structure may show the parent alone.

system: Saccharomyces cerevisiae BY4741 SeMeCo community; experiment: z-score of subpopulation abundance vs DMSO median, subpopulation auxotrophic for HUM; higher = larger share of this subpopulation than in DMSO controls; details: 10 µM; 24 h; SM minimal medium; subpopulation (auxotrophy): HUM
Experimental: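 Fluorescent four-plasmid SeMeCo (self-establishing metabolically cooperating S. cerevisiae BY4741 community; plasmids pH-mRuby2, pL-mWasabi, pU-eCFP, pM-TagRFP657) was grown 24 h in minimal SM medium with each Selleck FDA-approved drug at 10 µM in 384-well plates. Cells were fixed and imaged by high-content confocal microscopy. For each auxotrophic subpopulation (and the prototroph), a z-score gives the deviation from the DMSO vehicle-control population median.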

Row | Compound | z-score of subpopulation abundance
1 | Cc1nc(C)c(Cl)c(O)c1Cl [Clopidol] | -0.08
2 | CSc1nc2cc(Cl)c(Oc3cccc(Cl)c3Cl)cc2[nH]1 [Triclabendazole] | -1.46
3 | CCCCCCCCCC(=O)N[C@@H](Cc1c[nH]c2ccccc12)C(=O)N[C@H](CC(N)=O)C(=O)N[C@@H](CC(=O)O)C(=O)N[C@@H]1C(=O)NCC(=O)N[C@@H](CCCN)C(=O)N[C@@H](CC(=O)O)C(=O)N[C@H](C)C(=O)N[C@@H](CC(=O)O)C(=O)NCC(=O)N[C@H](CO)C(=O)N[C@@H]([C@H](C)CC(=O)O)C(=O)N[C@@H](CC(=O)c2ccccc2N)C(=O)O[C@@H]1C [Daptomycin] | 0.77
4 | CN(C)CCCN1c2ccccc2Sc2ccc(Cl)cc21 [Chlorpromazine HCl] | 0.9
5 | COc1ccc2c(c1)c(CC(=O)OCC(=O)O)c(C)n2C(=O)c1ccc(Cl)cc1 [Acemetacin] | 0.69
6 | O=c1[nH]c(=O)n([C@H]2C[C@H](O)[C@@H](CO)O2)cc1/C=C/Br [Brivudine] | -0.74
7 | CO[C@H]1C[C@@H]2CC[C@@H](C)[C@@](O)(O2)C(=O)C(=O)N2CCCC[C@H]2C(=O)O[C@H]([C@H](C)C[C@@H]2CC[C@@H](O)[C@H](OC)C2)CC(=O)[C@H](C)/C=C(\C)[C@@H](O)[C@@H](OC)C(=O)[C@H](C)C[C@H](C)/C=C/C=C/C=C/1C [Rapamycin (Sirolimus)] | 33
8 | CC(C)(C)C1CCC(CC2=C(O)c3ccccc3C(=O)C2=O)CC1 (stereo not given) [Buparvaquone] | 0.83
9 | CC1(C)S[C@@H]2[C@H](NC(=O)[C@H](NC(=O)N3CCNC3=O)c3ccccc3)C(=O)N2[C@H]1C(=O)O [Azlocillin sodium salt] | -1.31
10 | CCN(CC)CCOC(=O)c1ccc(N)cc1Cl [Chloroprocaine HCl] | 0.14
11 | CC(=O)OCC[N+](C)(C)C [Acetylcholine iodide] | -0.36
12 | CCCCOc1ccc(C(=O)CCN2CCCCC2)cc1 [Dyclonine HCl] | 0.17
13 | Oc1c(I)cc(Cl)c2cccnc12 [Clioquinol] | 16.6
14 | CCN1CCN(C(=O)N[C@@H](C(=O)N[C@@H]2C(=O)N3[C@@H]2SC(C)(C)[C@@H]3C(=O)O)c2ccccc2)C(=O)C1=O [Piperacillin Sodium] | 0.48
15 | CCCC1CC(C(=O)NC(C(C)Cl)C2OC(SC)C(O)C(O)C2O)N(C)C1 (stereo not given) [Clindamycin alcoholate] | 0.14
16 | O=C(O)c1cc(-c2ccc(F)cc2F)ccc1O [Diflunisal] | -2.64
17 | Nc1ccc(S(=O)(=O)c2ccc(N)cc2)cc1 [Dapson] | 0.6
18 | CC(=O)NC[C@H]1CN(c2ccc(N3CCOCC3)c(F)c2)C(=O)O1 [Linezolid] | 0.01
19 | CN[C@H]1C(=O)N[C@@H]2Cc3ccc(cc3)Oc3cc4cc(c3O[C@@H]3O[C@H](C(=O)O)[C@@H](O)[C@H](O)[C@H]3NC(=O)CCCCCCCCC(C)C)Oc3ccc(cc3Cl)[C@@H](O)[C@@H]3NC(=O)[C@H](NC(=O)[C@@H]4NC(=O)[C@@H](NC2=O)c2cc(cc(O)c2Cl)Oc2cc1ccc2O)c1ccc(O)c(c1)-c1c(O[C@H]2O[C@H](CO)[C@@H](O)[C@H](O)[C@@H]2O)cc(O)cc1[C@@H](C(=O)NCCCN(C)C)NC3=O [Dalbavancin] | 1.97
20 | N=C(N)NC(=N)N1CCOCC1 [Moroxydine HCl] | -0.28

Row | Compound | z-score of subpopulation abundance
21 | CC[C@@]1(O)C(=O)OCc2c1cc1n(c2=O)Cc2cc3c(CN(C)C)c(O)ccc3nc2-1 [Topotecan HCl] | -0.98
22 | C[C@@H](O)[C@H]1C(=O)N2C(C(=O)[O-])=C(SC3Cn4cnc[n+]4C3)[C@H](C)[C@H]12 (stereo not given in full) [Biapenem] | -0.24
23 | CC(=O)OCC(CCn1cnc2cnc(N)nc21)COC(C)=O [Famciclovir] | -0.82
24 | Clc1ccc(C(Cn2ccnc2)OCc2ccsc2Cl)c(Cl)c1 (stereo not given) [Tioconazole] | 3.39
25 | NC(=O)C(c1ccccc1)(c1ccccc1)[C@@H]1CCN(CCc2ccc3c(c2)CCO3)C1 [Darifenacin HBr] | 0.05
26 | Cc1c(-c2ccccc2)oc2c(C(=O)OCCN3CCCCC3)cccc2c1=O [Flavoxate HCl] | -0.16
27 | COC(=O)C1=C(C)NC(C)=C(C(=O)OC)C1c1ccccc1[N+](=O)[O-] [Nifedipine] | -0.1
28 | COc1cc2c(cc1OC)C(=O)C(CC1CCN(Cc3ccccc3)CC1)C2 (stereo not given) [Donepezil HCl] | 0.3
29 | C[C@H]1c2cccc(O)c2C(O)=C2C(=O)[C@]3(O)C(O)=C(C(N)=O)C(=O)[C@@H](N(C)C)[C@@H]3[C@@H](O)[C@@H]21 [Doxycycline monohydrate] | -0.92
30 | CC#C[C@]1(O)CC[C@H]2[C@@H]3CCC4=CC(=O)CCC4=C3[C@@H](c3ccc(N(C)C)cc3)C[C@@]21C [Mifepristone] | 1.71
31 | C=C1c2cccc(O)c2C(O)=C2C(=O)[C@]3(O)C(O)=C(C(N)=O)C(=O)[C@@H](N(C)C)[C@@H]3[C@@H](O)[C@H]12 [Methacycline HCl] | -0.03
32 | COc1ccc2c(c1)c(CC(=O)O)c(C)n2C(=O)c1ccc(Cl)cc1 [Indomethacin] | 0.09
33 | CC(C)COCC(CN(Cc1ccccc1)c1ccccc1)N1CCCC1 (stereo not given) [Bepridil hydrochloride] | 1.35
34 | CC[C@H]1OC(=O)C[C@@H](O)[C@H](C)[C@@H](O[C@@H]2O[C@H](C)[C@@H](O)[C@H](N(C)C)[C@H]2O)[C@@H](CCN2C[C@H](C)C[C@H](C)C2)C[C@@H](C)C(=O)/C=C/C(C)=C/[C@@H]1CO[C@@H]1O[C@H](C)[C@@H](O)[C@@H](OC)[C@H]1OC [Tilmicosin] | 0.75
35 | CCCCCc1ccc(C)cc1O [Amylmetacresol] | -0.2
36 | Cc1ccc(Sc2ccccc2N2CCNCC2)c(C)c1 [Vortioxetine] | 0.6
37 | CCCCCCCCOc1ccccc1C(=O)Nc1ccc(C(=O)OCC[N+](C)(CC)CC)cc1 [Otilonium Bromide] | 2.02
38 | COC(=O)Nc1nc2cc(C(=O)c3ccccc3)ccc2[nH]1 [Mebendazole] | 1.64
39 | COC(=O)Nc1nc2cc(C(=O)c3ccc(F)cc3)ccc2[nH]1 [Flubendazole] | 0.06
40 | CC(=O)Oc1ccccc1C(=O)O [Aspirin] | -0.14
